# Source: PubChem BioAssay (NCI)
# This is part of a sample that, as a whole, favours compounds with a hit. Of some 83,000 tested, about 20% had one in any assay.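 Growth was measured after 48 h exposure to one concentration of compound in 96-well plates. Values under 10 count as active.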 Values without a mark were called inactive. Calls of active or inactive are those of the source.
# Experiments:
# Experiment in all cases: NCI-60 one-dose screen, 48 h (100 = growth as untreated, 0 = no growth, -100 = all killed)
# Details in all cases: 10 µM unless noted
# NCI-H23 lung = tested on: NCI-H23 lung
# NCI-H226 lung = tested on: NCI-H226 lung
# NCI-H322M lung = tested on: NCI-H322M lung
# HOP-62 NSCLC = tested on: HOP-62 NSCLC
# NCI-H460 lung = tested on: NCI-H460 lung
# HOP-92 NSCLC = tested on: HOP-92 NSCLC
# NCI-H522 lung = tested on: NCI-H522 lung
# A549/ATCC NSCLC = tested on: A549/ATCC NSCLC
# 786-0 renal = tested on: 786-0 renal
# COLO 205 colon = tested on: COLO 205 colon
# DU-145 prostate = tested on: DU-145 prostate
# K-562 leukemia = tested on: K-562 leukemia
# MALME-3M melanoma = tested on: MALME-3M melanoma
# MDA-MB-231 breast = tested on: MDA-MB-231 breast
# RXF 393 renal = tested on: RXF 393 renal
# SF-268 CNS = tested on: SF-268 CNS
# SF-295 CNS = tested on: SF-295 CNS
# SF-539 CNS = tested on: SF-539 CNS
# UACC-257 melanoma = tested on: UACC-257 melanoma
# M14 melanoma = tested on: M14 melanoma
SMILES,growth (NCI-H23 lung),growth (NCI-H226 lung),growth (NCI-H322M lung),growth (HOP-62 NSCLC),growth (NCI-H460 lung),growth (HOP-92 NSCLC),growth (NCI-H522 lung),growth (A549/ATCC NSCLC),growth (786-0 renal),growth (COLO 205 colon),growth (DU-145 prostate),growth (K-562 leukemia),growth (MALME-3M melanoma),growth (MDA-MB-231 breast),growth (RXF 393 renal),growth (SF-268 CNS),growth (SF-295 CNS),growth (SF-539 CNS),growth (UACC-257 melanoma),growth (M14 melanoma)
Cc1nccc2c3ccc(OCc4cn(-c5ccc(Cl)cc5)nn4)cc3n(CCCc3ccccc3)c12,70.5%,-10.9% (active),50%,6.51% (active),14.4%,26.6%,46.6%,4.77% (active),-72.6% (active),-3.42% (active),27.6%,11.1%,-7.83% (active),27.4%,-2.27% (active),-5.93% (active),8.27% (active),-16.5% (active),-34.6% (active),-73.2% (active)
COc1cc2nc(-c3ccc(C(F)(F)F)cc3)cc(OCCCN3CCCCC3)c2cc1OC,57.9%,-11.8% (active),62.3%,57.6%,17.7%,27.9%,33.6%,44.4%,48.4%,11.6%,45.3%,12.8%,39.9%,27.7%,26.9%,50.6%,-46.8% (active),46.1%,10.1%,-19.2% (active)
N#Cc1c(NC(=O)c2cccc(Br)c2)sc2c1CCCC2,91%,89.8%,79.1%,83.3%,75.3%,86.2%,75.9%,75.2%,82.6%,94.2%,89.7%,22.5%,62.4%,82.2%,96.8%,97.6%,80.8%,86.6%,83.4%,72.2%
CCOC(=O)N1CCc2c(sc3nc4nc[nH]n4c(=O)c23)C1,95%,82.4%,109%,86.6%,109%,93.8%,85.2%,100%,99.6%,102%,107%,105%,102%,99.9%,104%,99.7%,103%,94.6%,109%,98.4%
CC(=O)c1cccc(NS(=O)(=O)c2cccc(C(=O)Nc3ccc(Br)cc3)c2)c1,29.4% [25 µM],49.3% [25 µM],73.4% [25 µM],68.9% [25 µM],63.4% [25 µM],33.9% [25 µM],48.8% [25 µM],58% [25 µM],56.2% [25 µM],61% [25 µM],75.4% [25 µM],33% [25 µM],42.1% [25 µM],73.8% [25 µM],61.5% [25 µM],51.4% [25 µM],27.3% [25 µM],65.3% [25 µM],36.4% [25 µM],51.7% [25 µM]
COc1ccc(/C(=C\c2ccccc2)C(=O)O)cc1OC,93.6%,83.5%,98%,2.18% (active),101%,97.9%,101%,102%,104%,100%,108%,134%,95.9%,89.1%,104%,103%,101%,103%,99.2%,98.3%
O=C(Nc1ccc(Nc2ncccn2)cc1)NC1C=c2ccccc2=CC1 (stereo not given),104%,96.7%,111%,113%,104%,110%,99.3%,93.1%,104%,123%,109%,89.1%,114%,91.3%,89.9%,98.5%,100%,100%,94.9%,111%
O=C1C(=O)c2c(nc3ncccn23)-c2ccccc21,-49.4% (active),-83.2% (active),-96.7% (active),-90.4% (active),-49.3% (active),-84.1% (active),-60.7% (active),-35.6% (active),-94.9% (active),-70.7% (active),-96.8% (active),-43.5% (active),-96.9% (active),-55.3% (active),-97.2% (active),-70.8% (active),-97.8% (active),-98.3% (active),-95.4% (active),-87% (active)
COc1ccc(CNCCN2C(=O)c3ccc4c5c(ccc(c35)C2=O)C(=O)N(CCNCc2ccc(OC)cc2)C4=O)cc1,-52.5% (active),-63.7% (active),-74.2% (active),-33.8% (active),-78.8% (active),-46.8% (active),-80.9% (active),-84.1% (active),-76.5% (active),-40.9% (active),-90.6% (active),-37.8% (active),-76.3% (active),-16.7% (active),-93% (active),-71.2% (active),-62.2% (active),-77.3% (active),-91% (active),-72.8% (active)
C(=C\c1n(Cc2ccc3ccccc3c2)c(-c2ccccc2)c(-c2ccccc2)[n+]1Cc1ccc2ccccc2c1)/c1ccccc1,-80.2% (active),-74.9% (active),-5.86% (active),-84.5% (active),-84.1% (active),-81.8% (active),-62.3% (active),-62.4% (active),-78.2% (active),-70.5% (active),-97% (active),-22.3% (active),-86.9% (active),-95% (active),-93.5% (active),-68.5% (active),-95.9% (active),-91.9% (active),-69.2% (active),-72.2% (active)
O=C(CCN1CCCC1)Nc1ccc2c(Nc3ccccc3)c3ccccc3nc2c1,22.1%,41.9%,7.35% (active),12.1%,-60.7% (active),14.3%,-33.7% (active),10.1%,10.1%,-37.4% (active),-28.5% (active),0.263% (active),-85.1% (active),3.81% (active),8.26% (active),26.1%,33.4%,-62.5% (active),-39.5% (active),-77.4% (active)
COc1ccc(CC(C)=C(c2ccc(OCCN(C)C)cc2)c2ccc(OCCN(C)C)cc2)cc1,89.3%,88.9%,85.8%,82.6%,79.6%,37.1%,79.5%,77.1%,68.1%,67.3%,83.1%,-28.1% (active),96%,39%,74.2%,82.7%,67.3%,81.7%,92.7%,-39.7% (active)
Cc1ccc(C2C3CC4CCCCC4N3[C@@]3(C(=O)Nc4cc(Cl)ccc43)C2C(=O)c2nc3ccccc3[nH]2)cc1 (stereo not given in full),57.8%,62.7%,63.3%,66.5%,15.9%,44.1%,54%,31.1%,35.2%,30.6%,64.3%,26.2%,33.9%,30.6%,15.5%,38.3%,27.9%,50.3%,35.1%,27.9%
O=c1[nH]c(=O)[nH]c(=S)[nH]1,98.5%,97.9%,95.6%,102%,105%,101%,94.6%,99.7%,102%,103%,105%,105%,98%,102%,107%,102%,102%,98.8%,101%,100%
CC(=O)OC1CCC2(C)C(CCC3C4CC=C(C(C)=O)C4(C)OC(=O)CC32)C1 (stereo not given),34.7%,45%,95.7%,61%,78.1%,-21.2% (active),-81.1% (active),59.1%,64%,2.72% (active),38.2%,-12.4% (active),-25.6% (active),35.3%,-60.5% (active),53%,73.1%,61.7%,-74.9% (active),-31.6% (active)
